Screening data deposited in PubChem by National Center for Advancing Translational Sciences (NCATS).
SARS PLP yeast: SARS-CoV PLP inhibition in yeast; hit rate 0.19% among 330,000; Potency, µM (doses to about 32.9 µM), for the others: top-dose activity, positive = growth rescue, usual class: activators; AID 485353; S. cerevisiae expressing SARS-CoV PLpro, growth rescue; calls by dose curve; further: potency means the concentration at half of the fitted maximal effect; 0% is about no effect; nearly all actives have a fitted effect of over 55% in size
Pf growth 96h: inhibits malaria parasite growth, 96 h | P. falciparum luciferase reporter growth, 96 h | Potency, µM (highest dose often 28.7 µM), for the others: at the highest dose activity change, negative = inhibition, hits mostly inhibitors | hit rate 6.9% among 320,000 | AID 504834; further: potency means the concentration at half of the fitted maximal effect; on the % scale 0 is the no-effect control and ±100 the full control effect
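Plates of compound plus infected erythrocytes (2% hematocrit, 0.05% parasitemia final) incubate 96 hours, 37 C, 5% CO2. Detection reagent added; reduced luminescence from the parasites' luciferase reporter flags inhibition.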
AMA1-RON2 inh: disrupts binding of P. falciparum AMA1 to RON2; AlphaScreen AMA1-biotinylated RON2 peptide binding; Potency, µM (doses to about 58.2 µM), without a hit: at the highest dose activity change, negative = inhibition, actives largely listed as inhibitors; hit rate 0.2% among 360,000; AID 720542;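 further: potency means the concentration at half of the fitted maximal effect; 0% = vehicle wells and -100% = peptide control; nearly all actives have a fitted effect of over 45% in size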
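AMA1 (3D7) with his tag at 25 nM final met compounds first, then biotinylated RON2 peptide at 25 nM; detection used donor plus acceptor beads, 10 µg/mL apiece, read by AlphaScreen after 30 min at room temperature.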
Pf growth 48h: inhibits P. falciparum growth in the first generation, 48 h; P. falciparum luciferase growth in erythrocytes, 48 h; Potency, µM (doses to about 28.7 µM), for the others: at the top dose activity change, negative = inhibition, usual class: inhibitors; hit rate 5.9% among 310,000; further: potency means the concentration at half of the fitted maximal effect; on the % scale 0 is the no-effect control and ±100 the full control effect
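Erythrocytes infected with P. falciparum carrying an integrated firefly luciferase reporter (2% hematocrit, 0.1% parasitemia final) were exposed to compounds in RPMI 1640 with 0.5% Albumax at 37 C, 5% CO2. Growth inhibition was scored as reduced luminescence.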
Cycloheximide cs: counter-screen for Shiga toxin inhibitors: cycloheximide protein synthesis inhibition; max response, %; hit rate 12% among 300,000; AID 2314; cell reporter, cycloheximide protein synthesis inhibition counterscreen; in the data active means max response mostly above about 13%, no sharp cut-off; inactive means mostly below about 14%; further: read at 38.3 µM for the half of the compounds with a filed dose; 0% is about no effect
Shiga toxin inh: blocks Shiga toxin action in Vero cells; Vero cells, Shiga toxin protein synthesis inhibition reporter; inhibition, % at 38.7 µM; hit rate 9.2% among 290,000; in the data active means inhibition mostly above about 28%, no sharp cut-off; inactive means mostly below about 43%; further: 0% is about no effect
Numbers without * were called inactive; ? = inconclusive; . = not tested or not shown; + = active, no number. This is a sample that favours compounds with a hit; in the whole collection about 19% have one here. Unless noted, the call rests on the fitted dose curve; in most records, active means well fitted curve in the direction sought with a large enough effect; inconclusive means small, poorly fitted or top-dose-only effect, or another doubt; inactive means no such curve, though single readings can be large; an effect the other way counts as inactive or inconclusive.

SMILES | SARS PLP yeast | Pf growth 96h | AMA1-RON2 inh | Pf growth 48h | Cycloheximide cs | Shiga toxin inh
Cc1cc(O)c2c3c(c(=O)oc2c1)CCC(C)C3 (stereo not drawn) | -7% | ? | 8% | ? | 6 | 5
CC(C)c1nc(CNC(=O)C2CCC(=O)N(CCc3ccc(Cl)cc3)C2)no1 (stereo not drawn) | -4% | ? | 12% | -26% | -2 | 8
CCc1nc2ccc(C(=O)N3CCN(C(C)=O)CC3)cn2c1N(CC)C(=O)NCCc1ccccc1 | . | . | 9% | . | . | .
Cc1cccc(NC(=O)c2cc(S(=O)(=O)N(C)c3ccc(F)cc3)ccc2Cl)n1 | . | 0.37µM* | -1% | 0.33µM* | . | .
O=C(C1CCCCC1)N1CCCC(c2nc(-c3ccc(F)cc3)no2)C1 (stereo not drawn) | -6% | ? | 4% | 17% | -2 | 4
O=C(Nc1nc2c(s1)CCCC2)c1ccc(N2C(=O)CCC2=O)cc1 | . | 52% | 14% | 42% | 38* | 72*
CN1CCCC1=Nc1ccccc1 | . | . | 1% | . | . | .
COc1ccc(CN2CC(=O)N(c3ccc(C)cc3C)C2=S)cc1OC | 1% | ? | -2% | ? | -4 | 18
O=C(CCCc1nc(-c2ccccc2)no1)NC1CCCCC1 | 0% | 0% | 12% | 5% | -3 | -6
Cc1cc(C)c(NS(=O)(=O)c2ccc3c(c2)NC(=O)CCS3)c(C)c1 | 0% | 8.3µM* | 16% | 12µM* | -2 | 2
COc1ccc(N2C(=S)N(C(=O)c3ccccc3)C(=Nc3ccccc3)C2=Nc2ccccc2)cc1 | . | . | 17% | . | . | .
Cc1ccc2c(c1)C1CN(C)CCC1N2C(=O)c1cccnc1Cl (stereo not drawn) | -1% | 47% | -6% | -15% | -2 | -3
COc1ccc(/C=N/N=C/c2ccc(OC)cc2)cc1 | 1% | ? | -5% | ? | 25* | 46
CCCCOc1ccc(-c2nc(-c3cccnc3)no2)cc1 | -1% | 26% | 18% | 45% | 25* | 80*
CCOc1cccc(C(=O)Nc2ccccc2N2CCN(C(=O)C(C)C)CC2)c1 | -23% | 13µM* | -4% | 9.3µM* | 5 | 30
CCc1ccc(N2C(=O)NC(=O)/C(=C\c3cccn3CCOc3ccc(C(C)C)cc3)C2=O)cc1 | 10% | 175% | 11% | 145% | 73* | +
COc1cc(-c2nc3ccc(C)cn3c2Nc2ccc3c(c2)OCCO3)ccc1O | -2% | 13µM* | ? | 12µM* | 13 | 2
CCOC(=O)C1CCCN(C(=O)CSc2ccccc2)C1 (stereo not drawn) | -10% | 51% | 0% | 14% | 43* | 64*
CC(C)=Cc1oc2ccc([N+](=O)[O-])cc2c1N1CCOCC1 | 0% | ? | -20% | ? | 21* | 65*
O=C(N/N=C/c1cn(-c2ccccc2)nc1-c1cccs1)c1ccncc1 | -4% | ? | 16% | 1% | 32* | 50*
Brc1cccc(CSc2nnc(-c3ccncc3)o2)c1 | -2% | 29% | -10% | -22% | -5 | -6
Nc1nc(N)c(N=O)c(Nc2cccc(Cl)c2)n1 | . | . | 41% | . | . | .
COc1ccccc1N=NNc1ccc(S(=O)(=O)NC(C)=O)cc1 | . | . | -21% | . | . | .
Cc1ccccc1NC(=O)/C(C#N)=C/c1ccc(-c2ccc(Cl)c(C(=O)O)c2)o1 | 12% | 4% | -1% | 15% | 12* | 15
COc1ccc(C(NC(C)=O)c2cc(Cl)c3cccnc3c2O)cc1OC (stereo not drawn) | 5% | 7% | -1% | 9.3µM* | -1 | -1
SMILES | SARS PLP yeast | Pf growth 96h | AMA1-RON2 inh | Pf growth 48h | Cycloheximide cs | Shiga toxin inh
Nc1nc(N)c2sc3nc4c(cc3c2n1)CCC4 | 8% | . | -4% | 57% | 25* | 52
CCOC(=O)c1c(/N=C/N(C)C)sc(/C=N/Nc2ccccc2)c1-c1ccccc1 | 28% | 10µM* | 3% | 15µM* | 0 | 9
CC1(/[N+]([O-])=C/c2ccc(F)cc2)CCCCC1=O (stereo not drawn) | -1% | 50% | -17% | 7% | 1 | -8
C[C@@H](C(=O)Nc1ccc2ccccc2c1)[C@H]1C[C@]1(C)[C@H](NP(=O)(c1ccccc1)c1ccccc1)c1ccccc1 | 5% | 10µM* | . | ? | -3 | 6
N#Cc1ccc(OCc2ccc(C(=O)O)o2)cc1 | -3% | 34% | 0% | 49% | -3 | 4
COc1ccc(/C=C/c2onc(C)c2S(=O)(=O)N2CCC(C(=O)N3CCCCCC3)CC2)cc1 | 6% | ? | -8% | 4.1µM* | 6 | 2
COc1ccc(CN2CCNC(=O)C2CC(=O)NCCC2=CCCCC2)cc1OC (stereo not drawn) | -1% | 10µM* | -5% | -6% | 2 | 9
C=C1C=C(C(F)F)n2ncc(C(=O)Nc3ccc(C(C)CC)cc3)c2N1 (stereo not drawn) | . | -16% | . | ? | . | .
Cc1ccccc1CC(=O)N1CCOCC1 | -1% | 42% | 0% | 9% | -2 | -3
CCc1ccc(OCCn2cccn2)cc1 | 1% | 3% | -1% | 59% | 34* | 59*
Cc1cc(C(=O)CCl)c(C)n1CCc1ccc(Cl)cc1 | -3% | 8.3µM* | -10% | ? | 11 | 32
COc1cccc(NC(=O)c2cc(-c3ccc(OC)cc3OC)nc3ccccc23)c1 | . | . | 2% | . | . | .
Cc1cc(C(=O)CN2C(=O)NC3(CCCC3)C2=O)c(C)n1-c1ccc2c(c1)OCO2 | -18% | ? | 8% | 11% | 1 | -3
COc1ncccc1-c1ccc2nncn2c1 | . | . | 6% | . | . | .
C[C@@H]1CN([C@@H](C)CO)C(=O)CCCn2nncc2CO[C@H]1CN(C)S(=O)(=O)c1ccc(-c2ccccc2)cc1 | . | . | -6% | . | . | .
Cc1cc(C)c2c(c1)/C(=N/NC(=O)c1cc(C)oc1C)CCC2 | -2% | -19% | 2% | ? | 36* | 26
CCCNC(=O)C1(C)CCCN(C(=O)c2cccc(C(F)(F)F)c2)C1 (stereo not drawn) | . | . | -4% | . | . | .
CC(C)NC(=O)Cn1cc(C(=O)COc2ccccc2)c2ccccc21 | 0% | 63% | -6% | -9% | -2 | 33
COc1ccccc1NC(=O)COc1ccc(CO)cc1Cl | -14% | . | 3% | 170% | 32* | 57*
CC(O)(CS(=O)(=O)c1cccc(C(F)(F)F)c1)C(=O)Nc1ccc(C(F)(F)F)cc1 (stereo not drawn) | 2% | -3% | 4% | ? | 0 | -2
CCc1ccc2[nH]c(=O)c(CN(Cc3ccccc3OC)C(=O)Nc3ccccc3OC)cc2c1 | -3% | . | -16% | 12µM* | -1 | -10
OCC(O)C(O)C(O)C(O)C1NCCS1 (stereo not drawn) | 8% | -6% | 8% | . | 6 | -2
